Bioassay records deposited in PubChem by National Center for Advancing Translational Sciences (NCATS).
Most compounds without a hit are left out; they make up all but 2.4% or so of the library.
Imprint erasure: qHTS Assay for Compounds that Induce Erasure of Genomic Imprints. mouse ES Peg3-LacZ reporter, beta-gal luminescence, 40 h. Potency, µM (doses to about 60.7 µM), for inactives: top-dose activity change, positive = activation, actives largely listed as activators. 0.02% of 110,000 active. AID 1948, 2009
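Gelatin-coated wells received 300 freshly trypsinized female ES cells with a Peg3LacZ-Neo reporter on the maternal allele, then incubated 40 hours at 37C. BetaGlo was added for 5 minutes at room temperature before a single luminescence read.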
IkB signaling: IkB Signaling; Potency, µM (titrated, usually from 57.1 µM), for inactives: at the highest dose IkBa stabilization activation; 0.04% of 110,000 active; ABC-DLBCL IkBa-CBG/CBR dual luciferase ratio, 4 h; response scale: scaled: untreated 0%, proteasome inhibitor 100%; AID 445, 2006; active means well fitted curve in the direction sought with a large enough effect in the signal ratio, not every such curve was filed as active; inconclusive means small, poorly fitted or top-dose-only effect, or a change in a side signal; the % refers to the signal ratio;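 further: the direction sought is a rising ratio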
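In this assay, an IκBα–CBG68 fusion accumulates when IKK-driven degradation is blocked; native CBR normalizes for cell number. OCI-Ly3 cells were treated 4 h with compound and doxycycline, then green and red light read after Chroma-Glo addition.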
Luciferase inh: qHTS Assay for Inhibitors of Firefly Luciferase | Luciferin 4-monooxygenase (Photinus pyralis), P08659 | purified firefly luciferase, luminescence, 8 min | Potency, µM (titrated, usually from 57.1 µM), without a hit: at the top dose activity change, negative = inhibition, most hits filed as inhibitors | 2.2% of 72,000 active | AID 411, 2009; further: on the % scale 0 is the no-effect control and ±100 the full control effect; nearly all actives have a fitted effect of over 40% in size
Target sequence (P08659 whole entry, looked up): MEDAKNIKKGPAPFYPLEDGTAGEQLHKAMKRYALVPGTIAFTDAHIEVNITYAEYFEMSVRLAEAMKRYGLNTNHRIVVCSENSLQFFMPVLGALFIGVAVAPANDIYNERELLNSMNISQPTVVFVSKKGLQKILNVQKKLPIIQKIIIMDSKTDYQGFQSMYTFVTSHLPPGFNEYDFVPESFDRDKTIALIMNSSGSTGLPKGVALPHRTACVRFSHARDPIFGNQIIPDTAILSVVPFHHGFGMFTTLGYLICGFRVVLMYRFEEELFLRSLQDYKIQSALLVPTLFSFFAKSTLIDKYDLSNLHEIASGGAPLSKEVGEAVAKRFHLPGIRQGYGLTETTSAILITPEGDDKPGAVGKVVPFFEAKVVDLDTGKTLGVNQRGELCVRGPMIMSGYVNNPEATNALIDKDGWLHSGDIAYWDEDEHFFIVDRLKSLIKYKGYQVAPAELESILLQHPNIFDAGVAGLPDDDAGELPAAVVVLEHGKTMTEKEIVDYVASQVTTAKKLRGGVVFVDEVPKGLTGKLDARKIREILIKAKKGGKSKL
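qHTS concentration-response profiling: light output of P. pyralis luciferase with luciferin and 10 uM ATP, imidazole buffer pH 7.2. Read by luminescence after 8-min room-temperature incubation.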
p53ts 39C tox: qHTS Screen for Compounds that Selectively Target Cancer Cells with p53 Mutations: Cytotoxicity of p53ts Cells at the Nonpermissive Temperature; H1299-p53A138V viability at 39C, ATP luminescence, 24 h; Potency, µM (titrated, usually from 46.1 µM), inactives show at the top dose activity change, negative = cell killing, actives largely listed as cytotoxic; 1.5% of 130,000 active; further: on the % scale 0 is the no-effect control and ±100 the full control effect; nearly all actives have a fitted effect of over 55% in size
p53ts 32C tox: qHTS Screen for Compounds that Selectively Target Cancer Cells with p53 Mutations: Cytotoxicity of p53ts Cells at the Permissive Temperature. AID 924, 2007. Potency, µM (series often up to 46.1 µM), without a hit: at the top dose activity change, negative = cytotoxicity, usual class: cytotoxic. H1299-p53A138V at 32C, ATP luminescence viability, 24 h. 0.93% of 130,000 active;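 further: 0% = DMSO and -100% = full killing by reference compound; nearly all actives have a fitted effect of over 55% in size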
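Viability by ATPlite luminescence after 24 h compound treatment (up to 46 uM) at the permissive 32C. Cells are H1299 carrying p53 A138V. Scale runs from DMSO basal to 100 uM tamoxifen as full kill; AC50 from Hill fits.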
An asterisk follows results filed as active; u = inconclusive; x = no result shown; [ ] = remark or other dose. Unless noted, the call rests on the fitted dose curve; in most records, active means well fitted curve in the direction sought with a large enough effect; inconclusive means small, poorly fitted or top-dose-only effect, or another doubt; inactive means no such curve, though single readings can be large; an effect the other way counts as inactive or inconclusive. Potency means the concentration at half of the fitted maximal effect.

SMILES	Imprint erasure	IkB signaling	Luciferase inh	p53ts 39C tox	p53ts 32C tox
CC1CCN(c2ccc(-c3cccc(NS(=O)(=O)c4ccc(Cl)s4)c3)nn2)CC1	-8%[10.9 µM]	u	x	4µM*	6.3µM*
CCOC(=O)NC(Nc1nc2ccccc2s1)(C(=O)OCC)C(F)(F)F (stereo not given)	-12%	-2%	0%	4%	2%
Nc1ncnc2c1ncn2[C@@H]1O[C@@H](C(=O)NC2CC2)[C@H](O)[C@@H]1O	x	u	3%	8%	-9%
CCOC(=O)C1CCCN(S(=O)(=O)c2cc(-c3onc(C)c3C)ccc2OC)C1 (stereo not given)	7%[10.9 µM]	u	x	-18%	0%
CCc1ccc(C2=C(C)C(N3CCC(C(=O)Nc4ccc(F)cc4)CC3)=NS2(=O)=O)cc1	-10%[10.9 µM]	u	x	10µM*	u
Cc1cccc(-n2ncc3c(NCc4ccc5c(c4)OCO5)ncnc32)c1	-26%	-5%	-1%	-27%	-13%
O=C(/C=C/N1CCOCC1)c1cc2ccccc2o1	-41%	6%	13µM*	u	13µM*
CCn1c(=O)sc2cc(NS(=O)(=O)c3ccc(F)c(C)c3)ccc21	-12%[10.9 µM]	u	x	-13%	-4%
CC(C)c1ccc2c(c1)CC[C@@H]1[C@@](C)(CN)CCC[C@@]21C	x	u	1%[11.4 µM]	x	x
COCCn1c(C)cc(C(=O)CSc2nnc(C)s2)c1C	-91%	1%	10µM*	13µM*	13µM*
O=C(/C=C/N1CCOCC1)c1coc2ccccc12	x	x	x	u	16µM*
Cc1ccc(-c2nc3cc(NC(=O)C(C)C)ccc3o2)cc1C	-83%	-2%	2µM*	-23%	-20%
CS(=O)(=O)Nc1ccc(-c2nc3ccccc3s2)cc1	-69%[10.9 µM]	24%	x	2µM*	4µM*
COc1ccc(-c2nc(SCC(=O)Nc3cccc(C(C)=O)c3)n[nH]2)cc1	-12%[10.9 µM]	u	x	32µM*	u
COCCCNc1ncnc2c1cnn2-c1ccc(F)cc1	-15%[10.9 µM]	-2%	x	10µM*	u
CCOc1ccc(C(=O)NCCn2cc(SCC(=O)Nc3cc(C)on3)c3ccccc32)cc1	-24%	u	16µM*	-27%	-6%
Cc1cc(C)c2ccc(N)nc2c1O	-26%	5µM*	2%	u	-22%
Cc1c(Cl)cccc1Nc1nn2c(=O)c3ccc(C(=O)NCCc4ccccc4)cc3nc2s1	-33%[10.9 µM]	u	x	u	u
Nc1ccc2oc(-c3ccccc3Br)nc2c1	-20%[10.9 µM]	2%	x	13µM*	13µM*
O=C(c1ccccc1)N1CCc2cc(CNS(=O)(=O)c3ccc(Cl)s3)ccc21	-7%[10.9 µM]	0%	x	-14%	-4%
CCN(C(=O)c1cnc(N2CCOCC2)c2ccccc12)c1cc(C)ccc1C	5%[10.9 µM]	u	x	-19%	6%
COc1cccc(-c2nnc(NC(=O)c3ccc(S(=O)(=O)N4CC(C)OC(C)C4)cc3)o2)c1 (stereo not given)	-43%	u	0%	13µM*	-10%
c1ccc(-c2cccc(N3CCC4(CCNCC4)CC3)c2)cc1	x	-4%[11.4 µM]	-1%[11.4 µM]	16µM*	-7%
CS(=O)(=O)c1nc(-c2cccs2)cc(C(F)(F)F)n1	-40%	u	-2%	u	u
COC(=O)c1ccccc1NC(=O)c1ccc2nc(Cc3ccccc3)oc2c1	-7%[10.9 µM]	0%	x	-16%	-2%
SMILES	Imprint erasure	IkB signaling	Luciferase inh	p53ts 39C tox	p53ts 32C tox
CN(C)CN1C(=O)S/C(=C2/C(=O)N(CN(C)C)c3ccccc32)C1=O	-6%[10.9 µM]	3%[11.4 µM]	1%[11.4 µM]	5%[9.22 µM]	-1%[9.22 µM]
CN1C(=O)CSc2ccc(NC(=O)N3CCc4ccccc43)cc21	-45%	u	13µM*	u	10µM*
Cn1c(=O)c2cc(C(=O)NC3CCCCCC3)sc2c2ccccc21	-10%[10.9 µM]	1%	x	7.9µM*	u
COc1ccc(C(=O)/C=C/Nc2cc(C)on2)cc1	-37%	6%	3.2µM*	-19%	u
O=C(Nc1cnc2ccccc2c1)c1ccco1	-90%	18%	20µM*	-22%	-28%
COc1ccc2[nH]c(=O)c(CN(Cc3nnnn3Cc3ccco3)C3CCCCC3)cc2c1	-12%	1%	-5%	-6%	-4%
CC(C)(C)c1ccc(-c2nc3cc(NC(=O)c4cccc(Br)c4)ccc3o2)cc1	6%[10.9 µM]	-2%	x	38%	4%
COc1ccc(-c2nn(C)c3sc(C(=O)Nc4cccc(F)c4)cc23)cc1OC	u	1%	x	30%	-6%
Cc1ccc(S(=O)(=O)Nc2cc3c(C(=O)OCc4ccccc4)c(C)oc3c3ccccc23)cc1	-12%[10.9 µM]	u	x	-21%	1%
CCC1CCCCN1S(=O)(=O)c1ccc(C(=O)Nc2nnc(-c3cccs3)o2)cc1 (stereo not given)	-26%	3%	0%	16µM*	2%
COc1ccc(C(=O)NCCc2sc(-c3cccc(F)c3)nc2C)cc1	-7%[10.9 µM]	u	x	-6%	-12%
COC(=O)CNc1c(-c2ccccn2)nc2ccc(Br)cn12	-90%	16%	13µM*	13µM*	16µM*
CCSc1ncc(Cl)c(C(=O)Nc2ccccc2)n1	x	x	x	-10%	x
O=C(Nc1ccccc1)NC1CCS(=O)(=O)C1 (stereo not given)	x	x	x	7%	0%
CCOC(=O)c1ccc(NC(=O)CCc2c(C)nc3c(c(C)nn3-c3ccccc3)c2C)cc1	-10%[10.9 µM]	u	x	-10%	12%
COc1ccc(NC(=O)CCS(=O)(=O)c2nc(-c3cccs3)cc(C(F)(F)F)n2)cc1OC	-10%[10.9 µM]	u	x	4µM*	u
Cc1ccc(-n2ncc3c(NC4CCCC4)ncnc32)cc1	-21%[10.9 µM]	6%	x	u	13µM*
C#CCN1C(C)=C(C(=O)OC)[C@@H](c2cccc([N+](=O)[O-])c2)C(C(=O)OCC)=C1C	x	3%	-4%	18%	6%
CCOc1ccccc1CNC(=O)c1cc(-c2ccc(Cl)s2)nc2ccccc12	-10%[10.9 µM]	-2%	x	-18%	-9%
Cc1ccc(CS(=O)(=O)c2ncc(Cl)c(C(=O)Nc3nc4ccc(C)cc4s3)n2)cc1	-26%[10.9 µM]	u	x	13µM*	16µM*
CCOc1ccc(CNC(=O)C2CCN(S(=O)(=O)c3cn(C)cn3)CC2)cc1	7%[10.9 µM]	2%	x	-6%	4%
O=C(Oc1ccc(-c2cnc3ccccc3n2)cc1)c1ccco1	-87%	-8%	5µM*	-20%	-29%
COc1cccc(NC(=O)Nc2cc(-c3cn4cccnc4n3)ccc2OC)c1	-12%[10.9 µM]	u	x	10µM*	10µM*
CN(C(=O)CC(=O)Nc1ccc2nc3n(c(=O)c2c1)CCCCC3)c1ccccc1F	21%[10.9 µM]	1%	x	-19%	7%
